PubChem BioAssay (NCATS)
Inconclusive results are not listed. The source made the active and inactive calls. Unless noted, calls follow the shape of the dose curve; as a rule, active = well fitted curve in the direction sought with a large enough effect; inconclusive = small, poorly fitted or top-dose-only effect, or another doubt; inactive = no such curve, though single readings can be large; an effect the other way counts as inactive or inconclusive.

Key:
[1] = Validation screen for small molecules that induce DNA re-replication in MCF 10A normal breast cells (AID 463097); also: nearly all actives have a fitted effect of over 60% in size
Summary of the method: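 250 MCF 10A cells/well; compound pin-transferred; 48 hr, 37 C, 5% CO2; Hoechst 40 min; imaged 405/500-530 nm. Hits = more high-intensity nuclei.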

[2] = Quantitative high throughput screen for delayed death inhibitors of the malarial parasite plastid, 48 hour incubation (AID 488752); also: nearly all actives have a fitted effect of over 65% in size
Summary of the method: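 First, compound was pinned into RPMI 1640 medium containing 0.5% Albumax. Next, reporter-parasite-infected erythrocytes were added to 2% hematocrit and 0.1% parasitemia. After 48 h at 37 C under 5% CO2, luciferase detection reagent was added and luminescence read.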

[3] = Quantitative high throughput screen for delayed death inhibitors of the malarial parasite plastid, 96 hour incubation (AID 488745);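 also: luciferase-expressing P. falciparum in erythrocytes at 2% hematocrit and 0.1% parasitemia; series mostly up to about 29 µM; nearly all actives have a fitted effect of over 70% in size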
Summary of the method: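 Readout is firefly luciferase luminescence from an integrated reporter in P. falciparum; lower signal marks inhibited growth. Cultures at 2% hematocrit and 0.1% parasitemia were treated with compound across two generations (96 h, 37 C, 5% CO2).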

[4] = target: Ubiquitin carboxyl-terminal hydrolase 2 (Homo sapiens) (UniProt O75604); assay: qHTS Validation Assay for Inhibitors of Ubiquitin-specific Protease USP2a Using CHOP2 as the Reporter (AID 463106)
Summary of the method: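 Fluorescence read-out at Ex 485nm/Em 531nm after 60min RT, following addition of 25nM Ub-CHOP2 plus 25nM reporter substrate to USP2 core (10nM) pretreated 30min with compound. Data normalized to NEM full inhibition; concentration-response curves fitted.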

[5] = target: DNA polymerase III PolC-type (Bacillus subtilis (strain 168)) (UniProt P13267); assay: qHTS Validation Assay for the Inhibitors of DNA Replication in Gram-Positive Bacteria (AID 485295);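 also: reconstituted holoenzyme with PolC plus beta clamp SSB and primase; PicoGreen fluorescence of double-stranded DNA made on primed circular M13 template; series mostly up to about 57 µM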
Summary of the method: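 PicoGreen fluorescence (ex 480–485/em 535–540 nm) reports dsDNA synthesized on ssM13Gori template with dNTPs/NTPs. Enzyme: holoenzyme rebuilt from purified PolC, beta subunit, SSB and primase. Compound preincubated before substrate addition; RT throughout.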

[6] = target: Tumor susceptibility gene 101 protein (Homo sapiens) (UniProt Q99816); assay: qHTS Validation Assay for Iinhibitors of HIV-1 Budding by Blocking the Interaction of PTAP/TSG101 (AID 485342; calls by dose curve)
Summary of the method: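 FP read-out: FITC-PTAP peptide, 50 nM final, binding Tsg101 binding domain, 10 uM final; 20 min r.t.; 10 mM HEPES pH 7.5, 0.15 M NaCl, 0.01% Tween 20, 3 mM EDTA, 0.1 mM TCEP.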

[7] = qHTS Validation Assay to Find Inhibitors of Chronic Active B-Cell Receptor Signaling (AID 485345; active = well fitted curve in the direction sought with a large enough effect in the main read-out, with a control signal flat, not every such curve was filed as active)
Summary of the method: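 TMD8 ABC-DLBCL cells stably carrying doxycycline-inducible IkappaBalpha–green luciferase fusion plus unfused red luciferase; compounds 46 uM to 3 nM, 4 h at 37C with doxycycline. Corrected green/red luminescence ratio normalized to 10 uM MG-132 and basal cell wells; curves fitted.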

[8] = target: Beta-2 adrenergic receptor (Homo sapiens) (UniProt P07550); assay: qHTS validation assay of beta-arrestin-biased ligands of beta2-adrenergic receptor (AID 485366)
Summary of the method: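 Agonist activity is measured as luciferase luminescence downstream of beta-arrestin recruitment to recombinant beta2-AR in Tango cells. Exposure lasts 18 hr at 37 degrees C, and curves are categorized by r2, response size and activity.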

[9] = target: Thioredoxin reductase 1, cytoplasmic (Rattus norvegicus) (UniProt O89049); assay: qHTS Assay for Substrates of Mammalian Selenoprotein Thioredoxin Reductase 1 (TrxR1) (AID 488772);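 also: series mostly up to about 57 µM; a drop in NADPH fluorescence below the no-compound background marks a TrxR1 substrate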
Summary of the method: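 In this dual-purpose format, potential substrates are identified from the first fluorescence read after selenite addition, not from the 8-minute delta. Rat enzyme is preincubated with NADPH and then with compound at ~22 deg C.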

[10] = target: Flap endonuclease 1 (Homo sapiens) (UniProt P39748); assay: qHTS Validation Assay for the Inhibitors of Human Flap endonuclease 1 (FEN1) (AID 488816)
Summary of the method: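 Enzyme reagent 10 nM; cpds pinned; 15 min RT preinc.; substrate 50 nM final; reads t=0 and 15 min; no-enzyme buffer wells as neg. control; normalized data, 4-parameter Hill fit.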

Measured: outcome

Chain of Flap endonuclease 1 (Homo sapiens) (P39748 whole entry, looked up): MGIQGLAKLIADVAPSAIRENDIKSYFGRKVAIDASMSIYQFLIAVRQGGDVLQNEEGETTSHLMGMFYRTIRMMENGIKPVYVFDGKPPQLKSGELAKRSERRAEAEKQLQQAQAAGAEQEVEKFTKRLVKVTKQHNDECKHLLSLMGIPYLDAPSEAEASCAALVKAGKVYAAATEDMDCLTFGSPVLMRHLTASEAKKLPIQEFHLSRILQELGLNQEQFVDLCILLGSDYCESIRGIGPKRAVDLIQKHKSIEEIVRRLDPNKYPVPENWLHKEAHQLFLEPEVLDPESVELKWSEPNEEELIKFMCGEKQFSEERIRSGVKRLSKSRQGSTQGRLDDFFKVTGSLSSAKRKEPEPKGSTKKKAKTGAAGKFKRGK
Chain of Thioredoxin reductase 1, cytoplasmic (Rattus norvegicus) (O89049 whole entry, looked up): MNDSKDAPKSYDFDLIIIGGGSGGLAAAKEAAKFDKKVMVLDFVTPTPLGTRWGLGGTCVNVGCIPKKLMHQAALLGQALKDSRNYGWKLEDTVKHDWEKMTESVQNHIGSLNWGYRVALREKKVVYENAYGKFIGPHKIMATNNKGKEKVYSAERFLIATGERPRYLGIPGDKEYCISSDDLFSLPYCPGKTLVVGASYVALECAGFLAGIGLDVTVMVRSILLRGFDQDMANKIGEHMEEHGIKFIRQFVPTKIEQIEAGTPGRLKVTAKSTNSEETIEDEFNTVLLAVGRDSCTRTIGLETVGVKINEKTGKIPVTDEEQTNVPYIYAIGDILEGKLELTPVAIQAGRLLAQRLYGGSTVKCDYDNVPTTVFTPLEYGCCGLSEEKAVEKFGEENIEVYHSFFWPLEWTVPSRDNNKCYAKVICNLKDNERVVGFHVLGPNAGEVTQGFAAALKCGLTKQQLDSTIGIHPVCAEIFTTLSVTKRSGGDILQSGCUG
Chain of Tumor susceptibility gene 101 protein (Homo sapiens) (Q99816 whole entry, looked up, the tested form may be a part): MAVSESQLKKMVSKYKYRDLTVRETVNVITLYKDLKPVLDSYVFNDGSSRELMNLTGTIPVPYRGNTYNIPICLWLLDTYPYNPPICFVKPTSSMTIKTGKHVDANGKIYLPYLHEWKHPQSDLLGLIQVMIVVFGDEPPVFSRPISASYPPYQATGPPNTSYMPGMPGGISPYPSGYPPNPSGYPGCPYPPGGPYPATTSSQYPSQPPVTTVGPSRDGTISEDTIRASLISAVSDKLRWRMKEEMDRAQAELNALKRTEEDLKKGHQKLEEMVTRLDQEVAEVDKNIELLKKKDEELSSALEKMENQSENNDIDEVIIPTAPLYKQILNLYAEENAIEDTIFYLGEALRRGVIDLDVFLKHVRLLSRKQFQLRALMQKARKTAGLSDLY
Chain of Beta-2 adrenergic receptor (Homo sapiens) (P07550 whole entry, looked up): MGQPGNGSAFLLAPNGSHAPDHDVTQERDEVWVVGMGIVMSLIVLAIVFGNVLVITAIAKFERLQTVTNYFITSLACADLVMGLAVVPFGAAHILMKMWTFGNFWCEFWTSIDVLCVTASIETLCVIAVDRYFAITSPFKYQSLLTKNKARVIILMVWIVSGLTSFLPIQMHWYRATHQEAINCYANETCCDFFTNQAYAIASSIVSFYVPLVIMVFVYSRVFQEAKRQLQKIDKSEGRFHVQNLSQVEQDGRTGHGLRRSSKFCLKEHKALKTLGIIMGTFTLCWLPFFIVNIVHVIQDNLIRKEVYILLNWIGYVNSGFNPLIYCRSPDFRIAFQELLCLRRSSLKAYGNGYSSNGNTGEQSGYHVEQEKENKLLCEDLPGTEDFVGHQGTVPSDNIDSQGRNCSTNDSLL
Chain of DNA polymerase III PolC-type (Bacillus subtilis (strain 168)) (P13267 whole entry, looked up): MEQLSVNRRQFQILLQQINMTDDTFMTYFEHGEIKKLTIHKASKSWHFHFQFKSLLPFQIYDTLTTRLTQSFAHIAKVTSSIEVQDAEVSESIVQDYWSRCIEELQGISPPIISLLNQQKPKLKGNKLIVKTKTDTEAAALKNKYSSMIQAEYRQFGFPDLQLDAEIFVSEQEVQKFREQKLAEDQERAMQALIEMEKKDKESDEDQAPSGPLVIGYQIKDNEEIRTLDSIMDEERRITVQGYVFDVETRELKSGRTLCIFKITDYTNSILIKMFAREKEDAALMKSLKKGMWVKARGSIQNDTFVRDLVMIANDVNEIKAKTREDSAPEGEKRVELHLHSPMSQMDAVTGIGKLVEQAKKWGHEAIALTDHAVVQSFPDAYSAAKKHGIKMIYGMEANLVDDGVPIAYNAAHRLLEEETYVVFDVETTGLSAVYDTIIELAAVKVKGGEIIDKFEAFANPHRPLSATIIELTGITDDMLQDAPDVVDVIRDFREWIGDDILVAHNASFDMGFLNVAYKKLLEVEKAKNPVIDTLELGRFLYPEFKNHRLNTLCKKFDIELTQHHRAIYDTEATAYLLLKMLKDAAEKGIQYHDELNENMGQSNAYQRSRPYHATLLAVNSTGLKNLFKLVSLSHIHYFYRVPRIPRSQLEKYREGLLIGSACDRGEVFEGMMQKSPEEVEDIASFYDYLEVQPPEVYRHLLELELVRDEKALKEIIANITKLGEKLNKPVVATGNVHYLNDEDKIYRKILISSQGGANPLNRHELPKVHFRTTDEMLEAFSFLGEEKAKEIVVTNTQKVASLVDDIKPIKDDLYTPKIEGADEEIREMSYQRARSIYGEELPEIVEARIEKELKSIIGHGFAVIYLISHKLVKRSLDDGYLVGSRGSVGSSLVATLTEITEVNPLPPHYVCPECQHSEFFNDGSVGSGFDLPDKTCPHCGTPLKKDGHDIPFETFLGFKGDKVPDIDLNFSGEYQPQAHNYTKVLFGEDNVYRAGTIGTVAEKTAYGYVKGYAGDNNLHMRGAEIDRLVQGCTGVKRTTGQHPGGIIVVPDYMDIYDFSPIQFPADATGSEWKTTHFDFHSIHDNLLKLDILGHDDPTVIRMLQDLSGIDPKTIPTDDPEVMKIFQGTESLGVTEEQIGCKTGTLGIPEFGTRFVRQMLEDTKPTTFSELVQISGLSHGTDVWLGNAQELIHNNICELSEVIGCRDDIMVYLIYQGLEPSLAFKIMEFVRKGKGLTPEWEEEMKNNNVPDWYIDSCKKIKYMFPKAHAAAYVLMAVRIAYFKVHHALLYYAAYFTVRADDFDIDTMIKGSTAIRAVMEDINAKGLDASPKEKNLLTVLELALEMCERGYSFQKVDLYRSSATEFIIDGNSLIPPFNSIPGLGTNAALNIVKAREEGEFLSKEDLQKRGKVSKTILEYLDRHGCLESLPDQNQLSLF
Chain of Ubiquitin carboxyl-terminal hydrolase 2 (Homo sapiens) (O75604 whole entry, looked up): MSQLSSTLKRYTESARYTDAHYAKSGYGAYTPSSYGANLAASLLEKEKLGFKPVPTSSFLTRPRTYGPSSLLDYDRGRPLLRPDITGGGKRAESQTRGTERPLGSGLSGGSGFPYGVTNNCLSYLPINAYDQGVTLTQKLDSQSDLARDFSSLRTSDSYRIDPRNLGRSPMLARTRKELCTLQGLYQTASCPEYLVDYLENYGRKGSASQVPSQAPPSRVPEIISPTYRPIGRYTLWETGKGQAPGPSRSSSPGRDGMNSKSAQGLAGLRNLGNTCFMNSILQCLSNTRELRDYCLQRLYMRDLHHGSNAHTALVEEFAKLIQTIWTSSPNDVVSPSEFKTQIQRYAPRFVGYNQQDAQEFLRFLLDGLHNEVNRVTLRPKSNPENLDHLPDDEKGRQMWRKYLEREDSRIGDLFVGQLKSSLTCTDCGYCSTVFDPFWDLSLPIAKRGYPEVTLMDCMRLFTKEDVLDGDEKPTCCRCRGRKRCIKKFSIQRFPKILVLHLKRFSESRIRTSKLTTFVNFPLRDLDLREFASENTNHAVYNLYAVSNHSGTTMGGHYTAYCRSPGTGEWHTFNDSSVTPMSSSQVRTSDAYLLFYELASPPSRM

O=c1[nH]c(=O)n([C@H]2C[C@H](O)[C@@H](CO)O2)cc1/C=C/Br
inactive: [1] | [2]

C[C@@](Cc1ccc(O)c(O)c1)(NN)C(=O)O
inactive: [1]

O=C(NCCNCC(O)COc1ccc(O)cc1)N1CCOCC1 (configuration not stated)
inactive: [1] | [3] | [2]

Oc1ccc(/C=C/c2cc(O)cc(O)c2)cc1
not listed: [2] | [3]
inactive: all other assays above

Cc1cc(C)c(NC(=O)C[C@H](CC(=O)O)c2cccc3ccccc23)c(C(=O)N2CCC3(CCCC3)CC2)c1
inactive: [1] | [3] | [2]
